Results filed as inconclusive are left out. A call without a number means that no potency is given here. Active and inactive are the calls of the source. Calls follow the shape of the dose curve; as a rule, active = well fitted inhibition curve with a large enough effect; inconclusive = small, poorly fitted or top-dose-only effect; inactive = flat fitted curve, though single readings scatter.
Potency is read from the fitted curve at half-maximal effect.

The target of this assay is Voltage-gated inwardly rectifying potassium channel KCNH2 (Homo sapiens) (UniProt Q12809). As to the kind of experiment: qHTS Assay for Small Molecule Inhibitors of the Human hERG Channel Activity (AID 588834).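 Also: lower thallium flux fluorescence means stronger hERG block; nearly all actives have a fitted effect of over 50% in size.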 As to conditions: U2OS BacMam hERG, FluxOR thallium flux fluorescence; series mostly up to 46.1 µM. The method, boiled down: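 Step 1: BacMam hERG transduction of U2OS, 4 hrs RT. Step 2: overnight 37 °C, plate 2000 cells/well, 4 hr. Step 3: FluxOR load, compound 10 min, stimulate, read fluorescence.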
Sequence of Voltage-gated inwardly rectifying potassium channel KCNH2 (Homo sapiens) (Q12809 whole entry, looked up): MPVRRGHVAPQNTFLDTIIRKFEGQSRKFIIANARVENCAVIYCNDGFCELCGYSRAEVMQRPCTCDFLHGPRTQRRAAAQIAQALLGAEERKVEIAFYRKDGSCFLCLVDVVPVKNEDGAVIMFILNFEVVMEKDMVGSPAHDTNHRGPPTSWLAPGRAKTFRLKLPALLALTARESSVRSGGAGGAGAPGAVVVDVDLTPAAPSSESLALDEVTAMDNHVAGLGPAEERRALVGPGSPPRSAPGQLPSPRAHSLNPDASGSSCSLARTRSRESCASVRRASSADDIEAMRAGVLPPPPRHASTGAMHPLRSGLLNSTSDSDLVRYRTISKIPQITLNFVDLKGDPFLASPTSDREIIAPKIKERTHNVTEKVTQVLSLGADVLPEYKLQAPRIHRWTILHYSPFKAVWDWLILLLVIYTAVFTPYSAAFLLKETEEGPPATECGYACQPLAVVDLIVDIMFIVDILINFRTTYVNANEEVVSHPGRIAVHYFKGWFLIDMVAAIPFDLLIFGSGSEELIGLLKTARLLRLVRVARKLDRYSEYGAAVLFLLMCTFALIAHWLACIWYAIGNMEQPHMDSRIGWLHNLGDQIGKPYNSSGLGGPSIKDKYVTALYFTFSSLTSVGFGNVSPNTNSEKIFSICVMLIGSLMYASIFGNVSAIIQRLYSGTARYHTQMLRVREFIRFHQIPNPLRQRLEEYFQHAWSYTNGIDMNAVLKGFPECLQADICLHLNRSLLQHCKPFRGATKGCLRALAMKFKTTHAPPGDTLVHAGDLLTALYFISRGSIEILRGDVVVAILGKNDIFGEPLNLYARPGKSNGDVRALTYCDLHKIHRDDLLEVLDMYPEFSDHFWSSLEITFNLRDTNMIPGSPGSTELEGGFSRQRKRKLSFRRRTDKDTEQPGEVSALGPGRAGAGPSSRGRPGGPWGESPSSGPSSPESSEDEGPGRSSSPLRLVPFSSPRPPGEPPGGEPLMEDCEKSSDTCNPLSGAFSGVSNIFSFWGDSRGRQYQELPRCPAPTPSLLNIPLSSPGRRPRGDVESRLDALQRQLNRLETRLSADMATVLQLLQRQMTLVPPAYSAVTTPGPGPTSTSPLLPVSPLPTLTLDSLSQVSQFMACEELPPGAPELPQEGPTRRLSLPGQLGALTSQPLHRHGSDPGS
Consider `CN1CCN(C(c2ccccc2)c2ccc(Cl)cc2)CC1` (stereo unspecified), for which the Potency was 5.62 µM (active).
For `CCCCCCCCCCCCCCCC(=O)OC[C@@H](O)[C@H]1OC[C@H](O)[C@H]1O` the value was “inactive”.
For `CN[C@@H]1[C@@H](O)[C@@H](O[C@@H]2[C@@H](O)[C@H](OC3OC(CN)=CCC3N)[C@@H](N)C[C@H]2N)OC[C@]1(C)O` (stereo partly specified) the value was “inactive”; for `CCC(=O)c1ccc2c(c1)N(CCCN1CCN(CCO)CC1)c1ccccc1S2`, 5.01 µM (active); for `CC[C@H]1OC(=O)C[C@@H](O)[C@H](C)[C@@H](O[C@@H]2O[C@H](C)[C@@H](O[C@H]3C[C@@](C)(O)[C@@H](O)[C@H](C)O3)[C@H](N(C)C)[C@H]2O)[C@@H](CC=O)C[C@@H](C)C(=O)/C=C/C(C)=C/[C@@H]1CO[C@@H]1O[C@H](C)[C@@H](O)[C@@H](OC)[C@H]1OC`, “inactive”.
For `O=C(CO)[C@@H](O)[C@H](O)[C@@H](O)C(=O)O` the value was “inactive”; for `C=C1CC[C@H](O)CC1=C/C=C1\CCC[C@]2(C)[C@@H]([C@H](C)CCCC(C)(C)O)CC[C@@H]12`, “inactive”.
As for `Cn1nnnc1SCC1=C(C(=O)O)N2C(=O)[C@@H](NC(=O)[C@H](O)c3ccccc3)[C@H]2SC1`, the Potency entry is “inactive”.
For `N=C(N)c1ccc(/C=C/c2ccc(C(=N)N)cc2O)cc1` the value was “inactive”; for `CC12CCC(C[N+](C)(CCC[N+](C)(C)C)C1)C2(C)C` (stereo unspecified), “inactive”.
For `C[C@@H]1NC(=O)[C@@H](N)CNC(=O)[C@H](C2CCNC(N)=N2)NC(=O)/C(=C/NC(N)=O)NC(=O)[C@H](CNC(=O)C[C@@H](N)CCCN)NC1=O` (stereo partly specified) the value was “inactive”.

For the origin of these results see PubChem BioAssay (NCATS).
